PubChem BioAssay (NCI)
About 83,000 compounds went through this panel and 20% of them were active in at least one assay; those are over-represented in the sample as a whole.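 Growth was measured after 48 h exposure to one concentration of compound in 96-well plates. Values under 10 count as active.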 Active and inactive are the calls of the source.

Key:
Experiment in all cases: NCI-60 one-dose screen, 48 h (100 = growth as untreated, 0 = no growth, -100 = all killed)
Conditions in all cases: 10 µM unless noted
[1] = system: DU-145 prostate
[2] = system: K-562 leukemia
[3] = system: MALME-3M melanoma
[4] = system: MDA-MB-231 breast
[5] = system: RXF 393 renal
[6] = system: SF-268 CNS
[7] = system: SF-295 CNS
[8] = system: SF-539 CNS
[9] = system: UACC-257 melanoma
[10] = system: M14 melanoma

Measured: growth

COc1cc(/C=C/C(=O)c2ccc(F)cc2)ccc1OCCCCOc1ccc(/C=C/C(=O)c2c(C)nc3ccccc3c2C)cc1OC
active: [5] -10.5%
inactive: [1] 157% | [2] 62.2% | [3] 105% | [4] 91.5% | [6] 127% | [7] 98.8% | [8] 138% | [9] 70.3% | [10] 103%

NC(=O)c1cccc(-n2ccc3cc(NC(=O)c4ccc(N5CCOCC5)c(C(F)(F)F)c4)ccc32)n1
inactive: [1] 60.8% | [2] 36.6% | [3] 65.4% | [4] 49.6% | [6] 66.8% | [9] 74.6% | [10] 66.5%
active: [5] -21.1% | [7] -52.1% | [8] -15.4%

Nc1ncnc2c1c(-c1cccc(Cl)c1)nn2CC(=O)N1CCOCC1
inactive: [1] 111% | [2] 105% | [3] 110% | [4] 104% | [5] 99% | [6] 98.4% | [7] 98.6% | [8] 96.2% | [9] 103% | [10] 104%

C=C1C(=O)O[C@H]2[C@H]1CC/C(Cn1cc(-c3ccccc3)nn1)=C\CC[C@@]1(C)O[C@@H]21
active: [1] -61.8% | [2] -3.88% | [3] -46.2% | [4] -13% | [5] -74.1% | [8] -34.2% | [9] -46.5% | [10] -59%
inactive: [6] 61.2% | [7] 75%

C=C1C(=O)O[C@H]2[C@H]1CC/C(COC(=O)NCc1ccc(Cn3c(=O)sn(CCCCC)c3=O)cc1)=C\CC[C@@]1(C)O[C@@H]21
inactive: [4] 31.1% | [5] 11.6% | [6] 78.6% | [7] 102% | [8] 46.5% | [9] 47.1%
active: [1] 9.23% | [2] 1.16% | [3] -14.5% | [10] 2.8%

COc1ccc(C(=O)/C=C/c2c(C(F)(F)F)nc3ccccn23)cc1OC
active: [1] 4.16% | [6] 5.35% | [7] 0.39% | [8] -13.3%
inactive: [2] 11.4% | [3] 41.5% | [4] 26.2% | [5] 14.8% | [9] 30.5% | [10] 14.8%

N#Cc1c(-c2ccccc2)cc(-c2ccccc2)n(CCCC(=O)Nc2ccccc2N)c1=O
inactive: [1] 87.4% | [2] 20.2% | [3] 47.4% | [4] 69.9% | [5] 55.8% | [6] 59.5% | [7] 35.1% | [8] 52.5% | [9] 78.2% | [10] 39.8%

CC(C)c1ccc(Cc2cnc(NC(=O)c3cc(Br)cs3)s2)cc1
active: [5] -5.08% | [7] 9.99% | [8] 4.75%
inactive: [1] 38.5% | [2] 18.2% | [3] 31.1% | [4] 55.8% | [6] 48.2% | [9] 53.4% | [10] 15.8%

O=C1c2ccccc2-c2c1c1c(=O)[nH]c3ccccc3c1n2Cc1ccccc1
inactive: [1] 79% | [2] 63.3% | [3] 14% | [4] 62% | [5] 25.2% | [6] 50.7% | [7] 60.3% | [8] 55.7% | [9] 74.9% | [10] 84.2%

C=C(C)[C@@H]1CC[C@]2(C(=O)N3CCOCC3)CC[C@]3(C)[C@H](CC[C@@H]4[C@@]5(C)C/C(=C/c6ccncc6)C(=O)C(C)(C)[C@@H]5CC[C@]43C)[C@@H]12
inactive: [1] 77.9% | [2] 38.6% | [3] 77.5% | [4] 78.6% | [5] 52.3% | [6] 66.3% | [7] 85.9% | [8] 78.5% | [9] 53.7% | [10] 75%

O=C1c2c(c3c4ccccc4[nH]c3c3ccc4ccccc4c23)C(=O)N1CCN1CCOCC1
inactive: [1] 39.7% | [2] 10.9% | [3] 44.5% | [4] 69.5% | [5] 18% | [6] 56.8% | [7] 29.1% | [8] 51.7% | [9] 79.7% | [10] 36.8%

COC1=CC(c2ccc[nH]2)=N/C1=C\c1[nH]c(C)c(CC(=O)OCc2ccccc2)c1CCC(=O)OCc1ccccc1
active: [2] -11.3% | [3] -62.1% | [4] -44.5% | [5] -42.6% | [6] -2.4% | [7] -62.3% | [8] -78.1% | [9] -46% | [10] -78.2%
inactive: [1] 11.8%

Cc1cc(N2CCN(CCNc3ccnc4cc(Cl)ccc34)CC2)nc(N2CCOCC2)n1
inactive: [1] 74.8% | [2] 14.6% | [3] 60.1% | [4] 34.3% | [5] 42.9% | [6] 70.4% | [7] 75.5% | [8] 29.6% | [9] 54% | [10] 48%

O=C(CSc1nnc(-c2cnccn2)n1-c1ccccc1)c1ccc(Cl)cc1
inactive: [1] 105% | [2] 91.1% | [3] 105% | [4] 99.8% | [5] 114% | [6] 104% | [7] 99.3% | [8] 103% | [9] 96% | [10] 102%

O=C(NCCCl)Nc1ncccc1OCc1ccccc1
inactive: [1] 105% | [2] 103% | [3] 103% | [4] 101% | [5] 108% | [6] 102% | [7] 99.9% | [8] 106% | [9] 107% | [10] 99.8%

CCc1ccccc1-n1c(-c2ccc(OC)cc2)cc(-c2ccc(OC)cc2)c(C#N)c1=O
inactive: [1] 98.6% | [2] 108% | [3] 99.6% | [4] 62% | [5] 32.2% | [6] 51.9% | [7] 55.1% | [8] 23% | [9] 111% | [10] 100%

CCOC(=O)c1cc2c(n1C)-c1nc(NC(C)=O)sc1CCC2
inactive: [1] 94.3% | [2] 96.6% | [3] 108% | [4] 55.1% | [5] 83.1% | [6] 77.4% | [7] 84.1% | [8] 83.2% | [9] 67.8% | [10] 89.1%

Cn1cc(-c2ccc3nc(-c4ccc(CC(=O)ONc5cc(C(C)(C)C)on5)cc4)cnc3c2)cn1
inactive: [1] 35.1% | [2] 10.3% | [3] 22.4% | [4] 39.1% | [5] 28.8% | [6] 33.5% | [7] 38.1% | [8] 17% | [9] 39.8% | [10] 18.7%

COc1ccc(/C=C(\C#N)n2nnc3ccc(Cl)cc32)cc1
inactive: [1] 64.5% | [2] 21.2% | [3] 79.5% | [4] 76.1% | [5] 48.7% | [6] 76.1% | [7] 85.7% | [8] 53.2% | [9] 76.3% | [10] 58.1%

C=CCc1c(O)c(C(=O)/C=C/c2ccccc2)c(OC)c2ccoc12
inactive: [1] 63.2% | [2] 46.8% | [3] 79.4% | [4] 47.6% | [6] 43% | [7] 34.5% | [8] 24.8% | [9] 40.6% | [10] 59.3%
active: [5] 7.33%

CSc1nc2ccccc2cc1/C=C1/C=C(c2ccccc2)NC1=O
inactive: [1] 93.2% | [2] 35.7% | [3] 86.9% | [4] 86.6% | [5] 84.6% | [6] 87.2% | [7] 67% | [8] 96.4% | [9] 86.8% | [10] 66.8%

Cn1c(=O)c2nc(/C=C/c3ccccc3)c(=O)[nH]c2n(C)c1=S
inactive: [1] 113% | [2] 105% | [3] 105% | [4] 105% | [5] 118% | [6] 105% | [7] 99.8% | [8] 104% | [9] 112% | [10] 103%

O=C1Nc2ccccc2/C1=C/c1cccn1CCCCn1c2ccccc2c(=O)c2ccccc21
inactive: [1] 94.2% | [2] 59.5% | [3] 91.9% | [4] 64.7% | [5] 88.1% | [6] 83.1% | [7] 101% | [8] 93% | [9] 105% | [10] 85.1%

O=[N+]([O-])c1ccc(O)cc1Br
inactive: [1] 103% | [2] 93% | [3] 102% | [4] 95.4% | [5] 107% | [6] 99.6% | [7] 89.4% | [8] 91.6% | [9] 108% | [10] 96.2%

COc1ccc2c(c1)N(CCO)C1=C(C(=O)OC1)C2c1cccc(F)c1 (stereo not given)
active: [2] 9.63% | [7] -15.6% | [8] -17.3% | [10] -1.78%
inactive: [1] 10.1% | [3] 55.7% | [4] 36% | [5] 31.3% | [6] 35.5% | [9] 67.6%

CC(C)C1=NOC(=O)C1=Cc1cn(-c2ccccc2)nc1-c1ccc(F)cc1
inactive: [1] 74% | [2] 29.2% | [3] 90.8% | [4] 98.1% | [5] 82.2% | [6] 91.2% | [7] 95.5% | [8] 89.6% | [9] 91% | [10] 67.4%
